# Measured values from PubChem BioAssay AID623868 (Vanderbilt High Throughput Screening Facility, 2012).
# In all, about 2,100 compounds went through this assay and about 760 (36%) were called active. Not all results are given here. Unmarked numbers belong to inactive results.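 How the source made its calls: active means thallium-flux fluorescence traces judged by eye to show enhanced or reduced glutamate response, manual score 1 or -1, so both directions (some results past the limit were not filed as active); inactive means the rest, including fluorescent or raised-baseline compounds.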
# Experiment: non-GIRK thallium flux modulation in mGlu8 cells, confirmation, counter-screen for GIRK activator project, cell-based, HEK-293 rmGlu8, no GIRK (AID 623868);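 further: extra codes mark interference with 3 for fluorescent and 4 for baseline rise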
# Conditions: thallium flux fluorescence, at 10 µM, actives lie on both sides, codes: 1 enhancer, -1 blocker, 0 none, thallium stimulus containing EC20 glutamate
row,SMILES,manual score
1,O=C(CSc1nc2ccccc2[nH]1)NC1CCCc2ccccc21 (stereo not given),0
2,S=C(NN=C(C1CC1)C1CC1)Nc1ccccc1,0
3,CCOc1cccc(C(=O)NC(=S)Nc2ccccc2)c1,0
4,N#C/C(=N\Nc1ccc(Cl)cc1)C(=O)c1ccccc1,-1 (active)
5,Cc1ccccc1Cn1c(=N)n(CC(=O)c2ccco2)c2ccccc21,0
6,C=CCNCc1cccn1-c1sc2c(c1C#N)CCCC2,0
7,CC(C)OCCCn1c(=S)[nH]c2cc3c(cc2c1=O)OCO3,1 (active)
8,FC(F)(F)c1cnc(NNC(=S)Nc2ccc(Cl)cc2)c(Cl)c1,1 (active)
9,CCN(CC)CCn1c(=S)[nH]c2cc(Cl)ccc2c1=O,0.5
10,Cc1ccccc1/C=c1\s/c(=C\C(=O)C(C)(C)C)[nH]c1=O,0.5
11,COc1ccc(Nc2nnc(Cc3ccccc3)c(=O)[nH]2)c(OC)c1,0
12,S=c1[nH]nc(-c2ccccn2)n1/N=C/c1ccc(Br)s1,1 (active)
13,O=C(O)c1cnc(-c2ccccc2)nc1Sc1ccccc1Cl,0
14,CCOc1ccc(-c2nnc(NC(=O)c3ccc(OCC(C)C)c(OC)c3)o2)cc1,1 (active)
15,Cc1nnc(NC(=O)c2ccco2)s1,0
16,CC(C)Sc1oc(-c2ccco2)nc1S(=O)(=O)c1ccccc1,0
17,CCOC(=O)C(CC)Sc1nnc(COc2ccc(C)cc2)n1-c1ccccc1 (stereo not given),3
18,CC(C)CCOP(=O)(c1ccc(N(C)C)cc1)C(O)c1ccccn1 (stereo not given),0
19,CCC1(C)Cc2c(sc3[nH]c(=S)n(Cc4ccccc4)c(=O)c23)CO1 (stereo not given),1 (active)
20,Fc1cccc(/C=N/NC(=S)Nc2ccccc2Cl)c1,1 (active)
21,CC1CCCCN1CC(=O)Nc1ccc(Oc2ccccc2)cc1 (stereo not given),0
22,CCCCn1c(-c2csc(C(C)C)c2)n[nH]c1=S,1 (active)
23,Cc1cc(C)c2nc(SC(C)C(=O)NCC(=O)Nc3ccc(F)c(F)c3F)cc(C)c2c1 (stereo not given),1 (active)
24,CCOC(=O)C1=NN(C(=O)c2ccc(C)cc2)C(O)(c2ccc(Cl)cc2)C1 (stereo not given),1 (active)
25,CCn1c(=O)cc(OCC(=O)Nc2cccc(C)n2)c2ccccc21,0
26,C=CCn1c(=O)c2c(C)c(C)sc2n2c(Nc3ccc(OC)cc3)nnc12,-1 (active)
27,CCOC(=O)c1c(-c2ccccc2)csc1NC(=S)NC,1 (active)

row,SMILES,manual score
1,Cc1ccccc1-c1nc(CS(=O)(=O)CC(=O)NCCCN2CCCC2)c(C)o1,0
2,Cc1ccc(NC2CC(=O)N(CCc3ccccc3)C2=O)cc1 (stereo not given),0
3,CC(Sc1nc2ccccc2c(=O)[nH]1)C(=O)O (stereo not given),0
4,COCCn1nnnc1C(c1ccccc1)N1CCN(c2ccccc2)CC1 (stereo not given),0
5,O=C(O)c1cccc(Nc2nc(N3CCOCC3)nc(N3CCOCC3)n2)c1,-1 (active)
6,CCc1cc(C(=O)NNC(=S)Nc2ccccc2C)cs1,1 (active)
7,Cc1cc(C)c2[nH]c(=S)cc(C)c2c1,1 (active)
8,COc1ccc2nc(/N=C/c3c(C)[nH]n(-c4ccc(C)cc4C)c3=O)sc2c1,1 (active)
9,O=C(Nc1ccc(Br)cc1)C1CCC(=O)N1Cc1ccccc1Cl (stereo not given),0
10,CCCOc1nc2c(c(=O)n(C)c(=O)n2C)n1Cc1cccc2ccccc12,0
11,OC(CN1C2=NCCCN2c2ccccc21)c1ccc(Br)cc1 (stereo not given),0
12,CCN(CC)c1nc(C)nc2c1cnn2CCc1ccccc1,0
13,COCCNCCOc1ccccc1-c1ccccc1,0
14,O=c1[nH]c(SCc2ccccc2Cl)nc2c1CCCC2,0
15,CC1=C(C)C(c2ccccc2)NC(=S)N1 (stereo not given),0
16,COc1ccc(NC(=O)Nc2ccccc2OC)cc1,0
17,CO/N=C(\Cn1ncc(N2CCCC2)c(Cl)c1=O)c1ccc(Cl)cc1,0
18,CCC(NC(=O)c1ccccc1O)c1ccccc1 (stereo not given),0
19,COC(=O)c1cc(OC)c(OC)cc1NC(=O)Nc1ccc(OC)cc1OC,0
20,CCC(=O)n1nc(-c2cccnc2)nc1NCc1ccc(OC)cc1,-1 (active)
21,Cc1ccc(CSc2nc3ccncc3[nH]2)cc1,0
22,CSCSC1=C(C#N)C(c2ccccc2Cl)C(C(C)=O)=C(C)N1 (stereo not given),-1 (active)
23,CCCCN(CCCC)C(=S)NC(=O)C(C)(C)C,1 (active)
24,CC(NC(=O)C1CC=CCC1C(=O)O)C1CC2CCC1C2 (stereo not given),0
25,O=C(Nc1nnc(-c2cccs2)o1)c1cccc(Oc2ccccc2)c1,1 (active)
26,Cc1ccc(/C=N\NC(=O)c2cc([N+](=O)[O-])cc([N+](=O)[O-])c2)o1,1 (active)
27,N#CC1(Cc2ccc([N+](=O)[O-])cc2)c2ccccc2C=CN1C(=O)c1ccccc1 (stereo not given),0

row,SMILES,manual score
1,CCOc1ccccc1N1CCN(C(=S)NC(=O)C23CC4CC(CC(C4)C2)C3)CC1,0.5
2,Cc1ccccc1C(=O)NC(=S)Nc1sc2c(c1C#N)CCCC2,0
3,COc1ccc(OC)c(Nc2cc(-c3ccccc3)nc(N)n2)c1,0
4,COc1ccc(C)cc1NC(=O)Nc1ccccc1,0
5,CCCCn1c(=S)[nH]c2c(oc3ccc(Cl)cc32)c1=O,1 (active)
6,Clc1ccc(OCCn2ccnc2)c(Cl)c1,0
7,Cc1conc1NC(c1cccs1)c1ccc2cccnc2c1O (stereo not given),0.5
8,CCOC(=O)c1sc2ncnc(NCc3ccco3)c2c1C,1 (active)
9,CC12CCC(C(=O)N(CSC(=S)N/N=C\c3ccccc3Cl)C1=O)C2(C)C (stereo not given),1 (active)
10,S=c1[nH]nc(CSCc2ccc(Cl)cc2Cl)n1-c1ccccc1,0
11,CCCOc1ccc(C(=O)NNC(=S)NC(=O)CC)cc1,1 (active)
12,Cc1ccc(C(=O)NNC(=S)NC(=O)c2ccc(Cl)cc2Cl)cc1,1 (active)
13,CC(C)C1Cc2c(sc3[nH]c(=S)n(Cc4ccccc4)c(=O)c23)CO1 (stereo not given),1 (active)
14,CC(/C=N/n1c(COc2ccccc2)n[nH]c1=S)=C\c1ccccc1,0
15,O=C(NNC(=O)c1cccs1)Nc1cccc(Cl)c1,0
16,Cc1cccc(C(=O)CC(=O)c2cc(Cl)ccc2O)c1,0.5
17,CN1CCN(C(=O)Nc2cccc3ccccc23)CC1,0
18,Cc1cccc2cc(/C=C3\N=C(c4ccccc4)OC3=O)c(N3CCOCC3)nc12,3
19,N=c1oc2ccc3ccccc3c2cc1-c1nc(-c2ccccc2)cs1,3
20,Cc1ccc(C(=O)CC(=O)COc2ccc(Cl)cc2C)cc1,1 (active)
21,O=C(/C=C/c1ccccc1)NC(NC(=S)Nc1cc(Cl)ccc1Cl)C(Cl)(Cl)Cl (stereo not given),0
22,Oc1[nH]c2ccccc2c1N=NC(=S)NCCc1ccccc1,1 (active)
23,N#Cc1c(N2CCN(C(=O)c3ccccc3)CC2)nc(-c2ccccc2)c2c1CCCC2,0
24,CCN1CCCC1CNC(=O)C1CCN(Cc2nc(-c3cccc(Br)c3)oc2C)CC1 (stereo not given),0
25,S=C(NCc1ccco1)Nc1ccc(Cl)c(Cl)c1,0
26,CCOc1ccc2nc(/N=C/c3c(C)[nH]n(-c4ccc(C)cc4)c3=O)sc2c1,1 (active)
27,CCCn1cc(NC(=O)c2cc(-c3ccccc3)on2)cn1,1 (active)

row,SMILES,manual score
1,CCc1ccc(CNCCNCC(C)O)cc1 (stereo not given),0
2,CCN(C(=O)CN1CCN(c2ccccc2O)CC1)c1c(N)n(Cc2ccccc2)c(=O)[nH]c1=O,0
3,Cc1cccc(C(=O)NC(=S)NNC(=O)c2cccs2)c1,1 (active)
4,Nc1nc2n(n1)C(c1cccs1)CC(c1ccc(F)cc1)N2 (stereo not given),0
5,CCCCNC(=S)N/N=C1\C(=O)c2cccc3cccc1c23,1 (active)
6,O=C(Nc1nnc(SCc2ccc(F)cc2)s1)C1CC(=O)N(c2ccc3c(c2)OCCO3)C1 (stereo not given),0
7,O=C(Nc1nc2ccccc2s1)c1cc(-c2ccccc2)nn1-c1ccccc1,0
8,Cc1csc(NC(=O)C(Cc2ccccc2)n2cccc2)n1 (stereo not given),0
9,COc1cc(Cl)cc2c1Sc1ccccc1/C2=C/CCN(C)C,0
10,Cc1ccc2cccc(Oc3nnnn3-c3ccccc3)c2n1,0
11,Cc1[nH]n(-c2ccccc2)c(=O)c1N=Nc1nccs1,1 (active)
12,COC(=O)c1sccc1NC(=O)CSc1ccccc1NS(=O)(=O)c1cc(Cl)ccc1Cl,1 (active)
13,CCOC(=O)CSc1nc2c(sc3ccccc32)c(=O)n1CCCN1CCOCC1,0
14,O=C(CCN1C(=O)COc2ccccc21)NCCCN1CCc2ccccc2C1,0
15,CCOc1ccc(-c2nc(-c3ccc(OC)cc3)no2)cc1OCC,0
16,O=C(c1cccc(F)c1)N1CCN(C(=O)c2cc(-c3ccc(Cl)cc3Cl)on2)CC1,0
17,OC(c1ccccc1)C1CN(Cc2ccccc2)CCC1(O)c1ccccc1 (stereo not given),0
18,CC(=O)c1cccc(NC(=S)NC(=O)c2cccc(C)c2)c1,0.5
19,c1cn(CC2(Cn3ccnc3)COC2)cn1,0
20,Cc1ccccc1NC(=S)NC(=O)c1cncc(Br)c1,1 (active)
21,C=CCN1C(=O)/C(=C2/Sc3ccccc3N2C)SC1=Nc1c(C)n[nH]c1C,0
22,O=C(NC(=S)Nc1ccc2oc(-c3cccnc3)nc2c1)c1cccc(Cl)c1,0
23,O=C(Nc1ccncc1)c1ccc2c(c1)C(=O)N(C1CCCCC1)C2=O,0
24,N=c1c(C(=O)NCc2ccco2)cc2c(=O)n3ccccc3nc2n1CCc1ccccc1,0
